Reference: publication PMC7862700, “An all-to-all approach to the identification of sequence-specific readers for epigenetic DNA modifications on cytosine”

Key:
Assay in all cases: DAPPL (digital affinity profiling via proximity ligation, sequencing); 10 mM Tris-HCl pH 7.5, 50 mM NaCl, 1 mM DTT, 4% glycerol, room temperature, 30 min; GST-TFs on glutathione beads, 16-mer random dsDNA library, 0.1% formaldehyde crosslink after washing; high values mean tight binding
Conditions in all cases: protein: recombinant; tags: N-terminal GST; dsDNA, one strand shown
[1] = target: T1, FLI1 (Homo sapiens, UniProt Q01543 1-452)
T1 sequence: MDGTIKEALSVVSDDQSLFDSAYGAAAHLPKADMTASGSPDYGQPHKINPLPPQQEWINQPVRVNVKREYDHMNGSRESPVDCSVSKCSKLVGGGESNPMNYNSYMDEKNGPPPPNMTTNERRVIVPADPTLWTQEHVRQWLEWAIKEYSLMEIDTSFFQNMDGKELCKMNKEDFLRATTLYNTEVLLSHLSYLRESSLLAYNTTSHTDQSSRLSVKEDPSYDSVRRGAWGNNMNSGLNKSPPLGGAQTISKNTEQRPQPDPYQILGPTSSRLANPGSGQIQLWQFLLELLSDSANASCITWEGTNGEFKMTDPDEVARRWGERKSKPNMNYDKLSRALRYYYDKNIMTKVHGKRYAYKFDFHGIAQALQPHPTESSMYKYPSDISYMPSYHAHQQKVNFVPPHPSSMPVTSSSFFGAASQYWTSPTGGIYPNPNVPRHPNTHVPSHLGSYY
Outline: (§1)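 Human transcription factors were made in yeast as GST fusions, captured on glutathione beads and barcoded with DNA. With a tag-only sample included, the pool was incubated with 200 nmole of a random double-stranded 16-mer DNA library in Tris/NaCl/DTT/glycerol buffer at room temperature for 30 min, then crosslinked with 0.1% formaldehyde after washing, ligated by proximity, amplified and sequenced. For binding signal, each hexamer's read frequency for a factor is divided by its frequency for the tag-only sample.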

[2] = target: T2, ELK1 (Homo sapiens, UniProt P19419 1-428)
T2 sequence: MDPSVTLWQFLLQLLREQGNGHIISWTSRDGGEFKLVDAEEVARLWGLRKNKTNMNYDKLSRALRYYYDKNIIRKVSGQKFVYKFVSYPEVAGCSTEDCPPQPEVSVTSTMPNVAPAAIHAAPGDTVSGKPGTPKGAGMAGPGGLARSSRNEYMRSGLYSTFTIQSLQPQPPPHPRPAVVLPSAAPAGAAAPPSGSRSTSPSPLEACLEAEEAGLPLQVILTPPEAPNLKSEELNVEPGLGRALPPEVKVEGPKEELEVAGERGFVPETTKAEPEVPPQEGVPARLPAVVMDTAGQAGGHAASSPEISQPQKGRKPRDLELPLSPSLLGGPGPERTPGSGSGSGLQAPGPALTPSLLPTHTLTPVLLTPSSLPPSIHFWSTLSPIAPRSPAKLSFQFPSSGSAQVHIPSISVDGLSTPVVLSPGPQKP
Outline: as §1

[3] = target: T3, GABPA (Homo sapiens, UniProt Q06546 1-454)
T3 sequence: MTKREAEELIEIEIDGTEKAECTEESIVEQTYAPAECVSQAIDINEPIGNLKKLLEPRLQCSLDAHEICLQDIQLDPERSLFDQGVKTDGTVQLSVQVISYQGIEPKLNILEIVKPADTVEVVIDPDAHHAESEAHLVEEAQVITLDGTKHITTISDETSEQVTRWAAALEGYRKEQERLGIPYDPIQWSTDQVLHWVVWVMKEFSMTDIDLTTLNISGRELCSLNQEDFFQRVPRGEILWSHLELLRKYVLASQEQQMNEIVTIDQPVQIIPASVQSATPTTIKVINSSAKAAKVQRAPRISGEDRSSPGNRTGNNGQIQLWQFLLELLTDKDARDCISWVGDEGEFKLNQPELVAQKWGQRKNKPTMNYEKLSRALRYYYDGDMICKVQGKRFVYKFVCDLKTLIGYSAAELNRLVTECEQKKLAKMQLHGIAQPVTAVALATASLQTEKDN
Outline: as §1

[4] = target: T4, ERG (Homo sapiens, UniProt P11308 1-479)
T4 sequence: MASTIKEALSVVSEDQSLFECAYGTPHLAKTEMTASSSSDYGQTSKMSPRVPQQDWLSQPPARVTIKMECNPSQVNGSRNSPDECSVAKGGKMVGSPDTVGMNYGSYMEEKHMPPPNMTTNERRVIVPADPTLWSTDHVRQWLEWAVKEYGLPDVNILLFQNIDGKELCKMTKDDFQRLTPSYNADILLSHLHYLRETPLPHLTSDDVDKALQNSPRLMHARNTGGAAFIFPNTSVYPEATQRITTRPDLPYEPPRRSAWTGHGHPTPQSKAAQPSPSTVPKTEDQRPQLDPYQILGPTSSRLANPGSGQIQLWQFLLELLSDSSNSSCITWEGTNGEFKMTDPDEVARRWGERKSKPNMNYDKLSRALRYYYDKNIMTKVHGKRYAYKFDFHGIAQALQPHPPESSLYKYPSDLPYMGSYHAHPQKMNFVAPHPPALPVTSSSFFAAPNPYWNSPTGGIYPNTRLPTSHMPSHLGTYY
Outline: as §1

[5] = target: ELF1 (Homo sapiens, UniProt P32519 1-619)
Outline: as §1

[6] = target: T5, EHF (Homo sapiens, UniProt Q9NZC4 1-300)
T5 sequence: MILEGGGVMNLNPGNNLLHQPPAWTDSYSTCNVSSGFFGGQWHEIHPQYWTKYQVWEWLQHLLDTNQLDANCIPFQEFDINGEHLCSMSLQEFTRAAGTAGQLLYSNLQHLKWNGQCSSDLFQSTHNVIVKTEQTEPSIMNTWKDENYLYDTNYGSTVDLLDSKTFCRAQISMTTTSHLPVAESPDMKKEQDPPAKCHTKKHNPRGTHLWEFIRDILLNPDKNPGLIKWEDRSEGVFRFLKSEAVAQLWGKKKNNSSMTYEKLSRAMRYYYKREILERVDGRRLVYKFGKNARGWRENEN
Outline: as §1

[7] = target: SPI1 (Homo sapiens, UniProt P17947 1-270)
Outline: as §1

[8] = target: SPIB (Homo sapiens, UniProt Q01892 1-262)
Outline: as §1

[9] = target: T6, ELK3 (Homo sapiens, UniProt P41970 1-407)
T6 sequence: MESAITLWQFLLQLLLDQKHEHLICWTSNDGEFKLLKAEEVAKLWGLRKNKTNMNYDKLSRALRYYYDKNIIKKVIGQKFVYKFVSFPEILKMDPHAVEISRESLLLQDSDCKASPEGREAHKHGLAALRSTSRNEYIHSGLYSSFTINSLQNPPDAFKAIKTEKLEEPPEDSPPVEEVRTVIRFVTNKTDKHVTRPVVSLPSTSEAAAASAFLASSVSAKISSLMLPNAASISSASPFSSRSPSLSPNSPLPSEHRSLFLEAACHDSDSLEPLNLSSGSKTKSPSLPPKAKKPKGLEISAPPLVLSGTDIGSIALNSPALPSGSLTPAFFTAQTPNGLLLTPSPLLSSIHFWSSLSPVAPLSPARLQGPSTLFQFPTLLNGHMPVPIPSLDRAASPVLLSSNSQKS
Outline: as §1

[10] = target: SPI1 (Homo sapiens, UniProt P17947 1-270); remark: listed apart in the source
Outline: as §1

Chain of SPIB (Q01892 whole entry): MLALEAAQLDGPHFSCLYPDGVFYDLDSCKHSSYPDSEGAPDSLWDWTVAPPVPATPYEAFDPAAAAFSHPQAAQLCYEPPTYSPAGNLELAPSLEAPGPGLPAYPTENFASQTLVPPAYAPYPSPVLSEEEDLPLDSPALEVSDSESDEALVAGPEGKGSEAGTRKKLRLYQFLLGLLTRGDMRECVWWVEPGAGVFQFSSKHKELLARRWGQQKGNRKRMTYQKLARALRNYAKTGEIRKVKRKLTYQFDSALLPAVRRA
Chain of ELF1 (P32519 whole entry): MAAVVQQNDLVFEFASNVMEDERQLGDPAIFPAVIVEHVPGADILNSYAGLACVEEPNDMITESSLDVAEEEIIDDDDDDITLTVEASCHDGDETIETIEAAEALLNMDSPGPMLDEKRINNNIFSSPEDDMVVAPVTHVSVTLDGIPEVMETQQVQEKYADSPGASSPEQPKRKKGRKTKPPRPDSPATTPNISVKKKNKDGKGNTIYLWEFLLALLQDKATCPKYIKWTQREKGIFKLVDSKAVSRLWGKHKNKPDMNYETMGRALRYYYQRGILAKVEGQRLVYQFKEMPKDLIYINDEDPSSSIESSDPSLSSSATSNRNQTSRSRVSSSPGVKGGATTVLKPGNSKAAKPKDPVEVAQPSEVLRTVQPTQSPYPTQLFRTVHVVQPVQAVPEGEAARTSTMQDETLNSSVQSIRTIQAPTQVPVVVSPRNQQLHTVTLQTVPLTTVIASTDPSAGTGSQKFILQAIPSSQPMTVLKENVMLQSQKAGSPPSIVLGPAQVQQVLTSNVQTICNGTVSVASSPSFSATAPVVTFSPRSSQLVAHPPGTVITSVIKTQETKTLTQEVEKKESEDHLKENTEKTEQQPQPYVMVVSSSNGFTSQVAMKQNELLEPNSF

Sequence	binding signal [1]	binding signal [2]	binding signal [3]	binding signal [4]	binding signal [5]	binding signal [6]	binding signal [7]	binding signal [8]	binding signal [9]	binding signal [10]
TCCGGT	3.61 fold enrichment (6-mer frequency, TF over GST control)	3.83 fold enrichment (6-mer frequency, TF over GST control)	3.5 fold enrichment (6-mer frequency, TF over GST control)	4.63 fold enrichment (6-mer frequency, TF over GST control)	3.46 fold enrichment (6-mer frequency, TF over GST control)	3.67 fold enrichment (6-mer frequency, TF over GST control)	3.58 fold enrichment (6-mer frequency, TF over GST control)	3.58 fold enrichment (6-mer frequency, TF over GST control)	4.4 fold enrichment (6-mer frequency, TF over GST control)	–
GCTTCC	3.32 fold enrichment (6-mer frequency, TF over GST control)	3.85 fold enrichment (6-mer frequency, TF over GST control)	3.27 fold enrichment (6-mer frequency, TF over GST control)	4 fold enrichment (6-mer frequency, TF over GST control)	3.21 fold enrichment (6-mer frequency, TF over GST control)	3.72 fold enrichment (6-mer frequency, TF over GST control)	3.73 fold enrichment (6-mer frequency, TF over GST control)	3.8 fold enrichment (6-mer frequency, TF over GST control)	4.31 fold enrichment (6-mer frequency, TF over GST control)	–
CTAACC	1.12 fold enrichment (6-mer frequency, TF over GST control)	1.23 fold enrichment (6-mer frequency, TF over GST control)	1.09 fold enrichment (6-mer frequency, TF over GST control)	1.16 fold enrichment (6-mer frequency, TF over GST control)	1.12 fold enrichment (6-mer frequency, TF over GST control)	1.17 fold enrichment (6-mer frequency, TF over GST control)	–	1.08 fold enrichment (6-mer frequency, TF over GST control)	1.29 fold enrichment (6-mer frequency, TF over GST control)	1.14 fold enrichment (6-mer frequency, TF over GST control)
CTACAT	1.43 fold enrichment (6-mer frequency, TF over GST control)	1.4 fold enrichment (6-mer frequency, TF over GST control)	1.44 fold enrichment (6-mer frequency, TF over GST control)	1.32 fold enrichment (6-mer frequency, TF over GST control)	1.38 fold enrichment (6-mer frequency, TF over GST control)	1.28 fold enrichment (6-mer frequency, TF over GST control)	–	1.5 fold enrichment (6-mer frequency, TF over GST control)	1.43 fold enrichment (6-mer frequency, TF over GST control)	1.38 fold enrichment (6-mer frequency, TF over GST control)
TCTTAC	1.29 fold enrichment (6-mer frequency, TF over GST control)	1.36 fold enrichment (6-mer frequency, TF over GST control)	1.33 fold enrichment (6-mer frequency, TF over GST control)	1.23 fold enrichment (6-mer frequency, TF over GST control)	1.32 fold enrichment (6-mer frequency, TF over GST control)	1.2 fold enrichment (6-mer frequency, TF over GST control)	–	1.26 fold enrichment (6-mer frequency, TF over GST control)	1.3 fold enrichment (6-mer frequency, TF over GST control)	1.26 fold enrichment (6-mer frequency, TF over GST control)
TTCCGC	3.03 fold enrichment (6-mer frequency, TF over GST control)	3.07 fold enrichment (6-mer frequency, TF over GST control)	2.79 fold enrichment (6-mer frequency, TF over GST control)	3.22 fold enrichment (6-mer frequency, TF over GST control)	2.85 fold enrichment (6-mer frequency, TF over GST control)	3.08 fold enrichment (6-mer frequency, TF over GST control)	4.75 fold enrichment (6-mer frequency, TF over GST control)	3.15 fold enrichment (6-mer frequency, TF over GST control)	3.03 fold enrichment (6-mer frequency, TF over GST control)	–
CTTCCT	3.11 fold enrichment (6-mer frequency, TF over GST control)	2.94 fold enrichment (6-mer frequency, TF over GST control)	2.95 fold enrichment (6-mer frequency, TF over GST control)	3.65 fold enrichment (6-mer frequency, TF over GST control)	3.01 fold enrichment (6-mer frequency, TF over GST control)	3.28 fold enrichment (6-mer frequency, TF over GST control)	5.09 fold enrichment (6-mer frequency, TF over GST control)	3.4 fold enrichment (6-mer frequency, TF over GST control)	3.04 fold enrichment (6-mer frequency, TF over GST control)	–
TCATTT	1.36 fold enrichment (6-mer frequency, TF over GST control)	1.33 fold enrichment (6-mer frequency, TF over GST control)	1.19 fold enrichment (6-mer frequency, TF over GST control)	1.35 fold enrichment (6-mer frequency, TF over GST control)	1.25 fold enrichment (6-mer frequency, TF over GST control)	1.36 fold enrichment (6-mer frequency, TF over GST control)	–	1.34 fold enrichment (6-mer frequency, TF over GST control)	1.16 fold enrichment (6-mer frequency, TF over GST control)	1.5 fold enrichment (6-mer frequency, TF over GST control)
